Hits are enriched below; roughly 3.4% of the tested compounds scored in any of these assays.
PAFAH1B2 FP inh – inhibitors of human PAFAH1B2; P68402; recombinant PAFAH1B2, FP-rhodamine activity probe, fluorescence polarization; inhibition, % at 3.39 µM; 1.2% of 340,000 active; AID 492953;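 active means inhibition above the mean of all tested compounds plus 3 SD, cut at about 24% in these data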
PAFAH1B3 FP inh – blocks human PAF acetylhydrolase 1B catalytic subunit 3; 0.28% of 340,000 active; inhibition, % at 3.39 µM; recombinant PAFAH1B3, FP-rhodamine probe, fluorescence polarization; Q15102;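 active means inhibition above the screen-wide average of all tested compounds plus 3 SD, cut at about 25% in these data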
PP5 primary – PP5 (human) phosphatase inhibition; AID 1987; P53041; inhibition, % at 6.7 µM; purified PP5c, OMFP substrate fluorescence; 0.18% of 320,000 active;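 active means inhibition above the campaign's mean inhibition across all tested compounds plus 3 SD, cut at about 9.5% in these data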
Target sequence (P53041 whole entry, looked up): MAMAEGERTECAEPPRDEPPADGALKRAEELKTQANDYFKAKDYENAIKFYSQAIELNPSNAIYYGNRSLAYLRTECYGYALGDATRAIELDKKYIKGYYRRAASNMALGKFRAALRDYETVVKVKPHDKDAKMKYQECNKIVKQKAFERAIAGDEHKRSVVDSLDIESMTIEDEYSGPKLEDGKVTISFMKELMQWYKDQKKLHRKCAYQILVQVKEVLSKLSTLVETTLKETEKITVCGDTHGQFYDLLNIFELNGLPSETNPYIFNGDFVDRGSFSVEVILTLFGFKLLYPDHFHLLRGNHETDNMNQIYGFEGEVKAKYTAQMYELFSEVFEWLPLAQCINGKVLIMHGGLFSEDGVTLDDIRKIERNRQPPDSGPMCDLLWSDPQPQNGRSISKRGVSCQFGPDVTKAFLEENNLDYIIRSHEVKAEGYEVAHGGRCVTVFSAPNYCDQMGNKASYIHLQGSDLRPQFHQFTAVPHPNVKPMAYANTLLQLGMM
PAFAH2 inh – PAFAH2 (human) inhibition; recombinant PAFAH2, FP-rhodamine activity probe, fluorescence polarization; 0.99% of 340,000 active; inhibition, % at 3.39 µM;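 active means inhibition above the mean over all tested compounds plus 3 SD, cut at about 30% in these data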;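 further: inhibitors block probe labeling of enzyme so polarization drops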
PP1 counter – blocks human PP1-alpha phosphatase, a PP5 counter-screen | 0.9% of 320,000 active | purified PP1alpha, OMFP fluorescence | P62136 | inhibition, % at 6.7 µM | AID 2235;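 active means inhibition above the mean inhibition of all tested compounds plus 3 SD, computed separately for each screening campaign, cut at about 15% in these data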
pPAFAH FP inh – inhibitors of human plasma PAF acetylhydrolase (pPAFAH); inhibition, % at 3.39 µM; AID 463082; recombinant pPAFAH, FP-rhodamine probe fluorescence polarization; Q13093; 1.5% of 330,000 active;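 active means inhibition above the mean inhibition across the screen plus 3 SD, cut at about 25% in these data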;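 further: inhibitors block binding of the rhodamine activity-based probe so polarization drops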
A number is an active result; n = inactive; x = not tested or not shown.

SMILES	PAFAH1B2 FP inh	PAFAH1B3 FP inh	PP5 primary	PAFAH2 inh	PP1 counter	pPAFAH FP inh
Cc1cc(C)c2cc(CN(CCO)C(=O)Nc3ccc(Cl)cc3)c(=O)[nH]c2c1	x	x	n	x	n	n
Cc1c(C(=O)N2CCOCC2)sc2ncnc(N3CCc4ccccc4C3)c12	n	n	n	n	n	n
O=C(CNC(=O)c1cccc(Br)c1)N/N=C/c1cc(Br)cc(Br)c1O	31	n	n	n	n	n
COc1ccc(N2CCN(C(=O)CSc3ccccc3)CC2)cc1	n	n	n	n	n	n
CC1Cc2ccccc2N1S(=O)(=O)c1cccc(C(=O)NC2CC2)c1 (stereo not drawn)	n	n	n	n	n	n
COC(=O)c1c(NC(=O)COC(=O)[C@@H](NS(=O)(=O)c2cccc(Cl)c2)C(C)C)sc2c1CCC2	n	n	n	n	15	n
Cc1ccc(S(=O)(=O)NCCC(=O)Nc2ccc(Cl)c(Cl)c2)cc1	29	n	n	n	n	n
Cc1cccc(CS(=O)(=O)Cc2ccc(C(=O)NCCCN3CCCC3)o2)c1	n	n	n	n	n	33
Cc1oc(-c2cccs2)nc1CS(=O)CC(=O)NC1CCCCCC1 (stereo not drawn)	n	n	n	n	n	n
CCC(C)(C)C1CCC2(CC1)NC(=O)N(CC(=O)N1CCN(C(=O)c3ccco3)CC1)C2=O (stereo not drawn)	25	n	n	n	n	n
Cc1ccc(S(=O)(=O)NC(C)c2ccccc2)cc1[N+](=O)[O-] (stereo not drawn)	24	n	n	n	n	n
CCOC(=O)/C=C(\C)Sc1cc(O)c2ccccc2c1O	n	36	x	31	x	x
COCCNC(=O)c1ccccc1NC(=O)CN(c1ccc2c(c1)OCO2)S(C)(=O)=O	n	n	n	n	n	n
Cc1[nH]n(-c2ccccc2)c(=O)c1/C=N/Nc1nncc(-c2ccccc2)n1	n	n	n	n	17	n
CCC(CC)Nc1ccc(C(CC(N)=O)NC(=O)Cc2cccc3ccccc23)cc1[N+](=O)[O-] (stereo not drawn)	n	n	n	n	17.3	n
Cc1ccccc1C=Nc1ccccc1C(N)=O	n	n	n	n	n	n
CCOC(=O)c1sc(NC(=O)Nc2ccc(Cl)cc2)cc1C	n	n	n	n	n	26
COc1ccc(/C=C\c2nc(O)c([N+](=O)[O-])c(=O)[nH]2)cc1O	n	n	n	n	n	n
O=C(COC(=O)c1ccc(Cl)c([N+](=O)[O-])c1)Nc1ccccc1OC(F)F	n	n	n	n	n	32
S=c1[nH]nc(CSCCOc2ccc(Cl)cc2Cl)o1	34	n	n	n	n	n
COCC(C)N1CCC(n2nccc2NC(=O)c2ccc3c(c2)OCO3)CC1 (stereo not drawn)	n	n	n	n	n	n
O=c1cc(CSc2ccc(S(=O)(=O)N3CCCCC3)cn2)nc2sccn12	25	n	n	n	n	n
N#CC(c1ccc(=O)[nH]n1)c1ccc(Cl)cc1Cl (stereo not drawn)	n	n	n	n	n	34
CCOC(=O)c1c(NC(=O)C2C3C=CC(C3)C2C(=O)O)sc2c1CCC(CC)C2 (stereo not drawn)	n	n	n	n	n	n
Cc1ccc(NS(=O)(=O)c2cc(C(=O)OCC(=O)NCC3CCCO3)ccc2C)cc1 (stereo not drawn)	n	n	n	n	n	34.3
SMILES	PAFAH1B2 FP inh	PAFAH1B3 FP inh	PP5 primary	PAFAH2 inh	PP1 counter	pPAFAH FP inh
COc1ccc(S(=O)(=O)/N=C2/NC(=O)/C(=C\c3cc(OC)c(OC)cc3[N+](=O)[O-])S2)cc1	n	n	n	n	n	n
O=C(COC(=O)/C=C/c1ccc(Cl)cc1Cl)NCC1CCCO1 (stereo not drawn)	n	n	x	n	x	26.8
O=C(c1ccccc1)c1ccc(Oc2ccc([N+](=O)[O-])cc2[N+](=O)[O-])cc1	n	n	x	n	x	x
Cc1cc2oc(C(=O)N3CCN(Cc4ccccc4)CC3)c(C)c2cc1C	n	n	n	n	n	25.6
O=C(CCN1CCN(S(=O)(=O)c2ccc(Br)cc2)CC1)Nc1ccccc1F	24.9	n	n	n	n	n
COc1ccc(OC)c(NC2=C(Cl)C(=O)N(Cc3ccccc3)C2=O)c1	n	n	n	n	n	n
C=CCCC(=O)Nc1nc(C)c(-c2csc(Nc3cccc(OC)c3)n2)s1	n	n	n	n	n	n
COc1cccc(/C=N/Nc2nc3ccccc3[nH]2)c1O	n	n	n	n	n	n
O=Cc1cc([N+](=O)[O-])ccc1N1CCN(Cc2ccc3c(c2)OCO3)CC1	n	n	n	n	n	n
O=C(COC(=O)c1ccccc1O)NCCCc1ccccc1	n	n	n	n	n	n
O=C(Nc1ccc(S(=O)(=O)Nc2ccc(F)cc2)cc1)c1ccc(CN2CCOCC2)cc1	n	n	n	n	n	34
COc1ccc(/C=N/N=C2/NC(=O)C(CC(=O)O)S2)cc1OCc1ccc(Cl)cc1 (stereo not drawn)	n	n	n	n	n	n
Cn1c(=O)c(=O)n(C)c2cc(S(=O)(=O)N3CCN(Cc4ccccc4)CC3)ccc21	n	n	n	n	n	n
CCN(CC(=O)NCc1ccc(Cl)cc1)C(=O)/C=C/c1ccccc1	27	n	n	n	n	n
CCOc1ccc(Cc2nnc(SCC(=O)c3ccc(OC)cc3)o2)cc1	n	n	n	n	n	n
COc1ccc(C2CC(c3ccccc3F)=NN2c2ccc(S(N)(=O)=O)cc2)cc1 (stereo not drawn)	n	n	x	n	x	n
Cc1oc2cc(O)ccc2c(=O)c1Oc1ccc2ccccc2c1	n	n	n	n	n	n
O=C(O)c1ccc2c(c1)C(=O)N(c1cccc3ccccc13)C2=O	n	n	n	n	n	n
Cc1ccc(SCC(=O)NCC2CCCO2)cc1 (stereo not drawn)	24.6	n	n	n	n	n
O=c1[nH]cnc2c1c(-c1ccccc1)cn2-c1cccc(Cl)c1	n	n	n	n	n	34
COc1cccc(NC(=O)Nc2ccc3nsnc3c2)c1	n	n	n	n	n	n
COc1ccc2[nH]c(C(=O)NCCN3CCOCC3)cc2c1	36	n	n	n	n	n
CC(C)c1ccc(OCC(=O)Nc2ccccc2C(=O)N2CCOCC2)cc1	n	n	n	n	n	n
O=C(C1=C(O)C(=O)N(CCCn2ccnc2)C1c1cccc(Br)c1)c1ccco1 (stereo not drawn)	n	n	n	n	47	n
CCCC(=O)Nc1nc(C)c(-c2csc(Nc3ccccc3OC)n2)s1	n	n	n	n	n	n
CC(C)(C)CC(C)(C)c1ccc(O)c(CN2CCN(CCC#N)CC2)c1	41	n	n	n	n	n
O=C(CN1CCN(S(=O)(=O)c2ccc(Cl)cc2)CC1)NC1CC1	28.8	n	n	n	n	n
COc1ccccc1CNC(=O)/C=C/c1ccc(S(=O)(=O)NCc2ccco2)cc1	n	n	n	n	n	25
O=C(Nc1ccc(N2CCCC2)c(Cl)c1)c1cccc(-c2cc3ccccc3oc2=O)c1	n	n	n	n	15.7	n
NC(=O)CC(NC(=O)Cc1ccc(Br)cc1)c1ccc(NCc2ccc(F)c(F)c2)c([N+](=O)[O-])c1 (stereo not drawn)	n	n	n	n	16.9	n

Bioassay records (PubChem BioAssay)
